Screens as filed in PubChem BioAssay.
Many of the other results were omitted from the sample, so hits are more common in it than they were.
RBX1-CUL1 inh = blocks human RBX1-Cullin-1 di-ubiquitin formation; P62877+Q13616; in vitro K48 di-Ub FRET, acceptor:donor ratio, 45 min; inhibition, % at 10 µM; 140,000 compounds, 0.6% hits; AID 1347404; in the data active = inhibition above about 25%
An asterisk follows results filed as active.

SMILES	RBX1-CUL1 inh
O=C(Nc1ccccc1)Oc1c(Cl)cc2oc(=O)sc2c1Br	16
CCCNS(=O)(=O)c1cccc2c(N)cccc12	58*
O=C(O)c1cccc(-n2cccc2/C=C2\SC(=O)N(Cc3ccccc3F)C2=O)c1	8
O=C(Cc1ccccc1Cl)N1CCN(c2ncccn2)CC1	9
O=C1C(Cc2cc(Br)cc(Br)c2O)=NC(=S)N1c1ccc(Cl)cc1	100*
COC(=O)N1C=Cc2c(cccc2[N+](=O)[O-])C1C#N (stereo not drawn)	0
Cc1c(C(=O)O)cccc1-c1ccc(CC2=NC(=O)N(c3cccc(Cl)c3)C2=O)o1	-3
Cc1cc(C)c(S(=O)(=O)Nc2ccc(-c3cn4ccc(C)cc4n3)cc2)c(C)c1	7
CCOC(=O)C#CCN1C(=O)c2ccccc2C1=O	40*
CCOC(=O)C1=NN(c2ccccc2)C(=O)/C1=C\c1ccc(F)cc1	6
O=C1S/C(=C\c2cc(Br)c(O)c(Br)c2)C(=O)N1Cc1ccc(F)cc1	31*
COC(=O)c1ccc2c(c1)C1C=CCC1C(c1ccc([N+](=O)[O-])cc1)N2 (stereo not drawn)	2
Cc1nc(NC(=S)NC(=O)c2ccc(Cl)cc2Cl)ccc1Br	-15
Cc1ccccc1N=C/C=C1\N(C)c2ccccc2C1(C)C	-4
CC1=NN(c2cccc(S(=O)(=O)O)c2)C(=O)C1	7
O=c1/c(=C/c2ccc(N3CCOCC3)o2)sc2n1C(c1ccc(F)cc1)C1=C(N=2)c2ccccc2CC1 (stereo not drawn)	0
CCCc1[nH]nc2c1C(c1cccc(OCC)c1OCc1ccccc1)C(C#N)C(=N)O2 (stereo not drawn)	-3
O=C1Oc2ccccc2C(=O)C1C(c1ccc(F)cc1)C1C(=O)Oc2ccccc2C1=O (stereo not drawn)	0
COc1cccc(/C=C2\C(=O)NC(=S)N(c3ccccc3C)C2=O)c1OC(C)C	31*
N#CC1C(=N)Oc2n[nH]c(-c3ccccc3)c2C1c1ccc2c(c1)OCO2 (stereo not drawn)	9
Cc1ccc(C(=O)Nc2ccc(F)cc2)cc1S(=O)(=O)N1CCOCC1	-4
CCOc1ccc(-c2cn3c(n2)sc2cc(C(=O)NCCCN4CCCCC4)ccc23)cc1	-170
CC(C)(C)NC(=O)c1ccc(Br)s1	4
CCOc1cc(/C=C2\C(=O)NN(c3ccccc3)C2=O)cc(Br)c1OCCCOc1cccc(C)c1	35*
CC1(O)CC(=O)C(C(=O)OCc2ccccc2)C(c2ccc(O)cc2)C1C(=O)OCc1ccccc1 (stereo not drawn)	8
SMILES	RBX1-CUL1 inh
CSc1ncnc2c1sc1nc(-c3cccs3)cc(C(F)(F)F)c12	-3
O=C(Nc1ccc2[nH]c(=O)nc(-c3ccccc3)c2c1)c1ccccc1	9
COc1cc(/C=C2/C(=O)NN(c3ccccc3)C2=O)ccc1OCC(=O)Nc1cccc(C)c1	-2
Cc1sc(NC(=O)/C=C/c2ccco2)c(C(N)=O)c1C	6
O=C1NC(=S)N(c2cccc(Br)c2)C(=O)/C1=C/c1cc(I)c(O)c(I)c1	27*
Cn1c(=O)n(C)c2ccc3ccc4ccc1c2c43	1
CCOC(=O)COc1cc(Br)c(/C=C2/SC(=O)N(CC)C2=O)cc1OC	-7
CSCCC(=O)N1CCOC(CCCC(C)C)C1 (stereo not drawn)	6
N#Cc1c(N=Cc2cc(I)cc(I)c2OCc2ccc(Cl)cc2Cl)sc2c1CCCC2	-11
CC(C)CC(=O)c1ccc(-c2ccc(Br)cc2)cc1	-7
O=C1NN(c2cccc(Cl)c2)C(=O)/C1=C/c1cccc(I)c1	9
Clc1nc2ccccc2n2c(-c3ccccc3)nnc12	25*
Cc1ccc([C@@H]2Nc3c(ccc(C(=O)O)c3C)[C@@H]3C=CC[C@@H]32)cc1	97*
COc1cc(/C=C2\SC(=O)N(c3ccc(Cl)cc3)C2=O)c(Br)cc1OCC(=O)O	41*
O=C1SC(SCc2ccccc2Cl)=N/C1=C\c1ccco1	-5
CCOC(=O)c1c(SC)nn2c(=O)n(-c3ccc(OC)cc3)nnc12	1
O=C1CC(c2ccccc2)CC2=Nc3ccccc3NC(c3cccc4ccccc34)C12 (stereo not drawn)	3
Cc1ccc(N2NC(=O)/C(=C/c3ccc(-c4ccc(S(=O)(=O)Nc5nccs5)cc4)o3)C2=O)cc1C	85*
N#C/C(=N\Nc1c(Cl)cc(Cl)cc1Cl)C(=O)c1ccc(Cl)cc1	82*
Cc1c(C=C2C(=O)NC(=S)NC2=O)c2ccccc2n1CC(=O)NCc1ccco1	62*
O=C(NCc1scnc1-c1ccccc1)C1CCC(=O)N(C2CCCC2)C1 (stereo not drawn)	-5
Cc1ccc(N2C(=O)NC(=O)/C(=C\c3cc(Br)c(Sc4ccc(Cl)cc4)o3)C2=O)cc1	100*
O=C1Nc2ccccc2C(=O)C1Sc1ccccc1 (stereo not drawn)	0
O=C1NN(c2ccc(Br)cc2)C(=O)/C1=C\c1ccc2c(c1)OCO2	8
CC1(C)c2ccccc2N(CC(=O)NCc2ccccc2)C12C=Cc1ccccc1O2 (stereo not drawn)	-4
SMILES	RBX1-CUL1 inh
CC1=C(C#N)c2nc(N)c(C#N)c(C)c2/C1=C\c1ccc(F)cc1	-5
CCN(C)c1ccc(C=C2C(=O)N(C)C(=O)N(C)C2=O)cc1	1
CCN1CCN(C2(C(=O)NCCN3CCCCC3)Cc3ccccc3C2)CC1	1
Cc1cnc2c(c1)oc1cc(C)cnc12	-4
O=C1CC(CSc2nc3ccccc3[nH]2)=NC(=O)N1	11
CN1c2cccc3cccc(c23)N(C)C1c1cccs1	78*
CCN1C(=O)S/C(=C/c2cccn2C)C1=O	-6
COc1ccc(/C=C(\C)c2ccc(OC)cc2)cc1	-6
O=C(CSc1nc2ccccc2c(=O)[nH]1)c1ccc(Cl)cc1	2
CC1=NN(c2ccccc2)C(=O)/C1=C/c1ccccc1OCc1ccccc1C	3
CCOC(=O)c1c(NC(=O)c2ccccc2Nc2ccccc2OC)sc2c1CCCC2	-11
O=C(O)COc1ccc(Br)cc1/C=C1/SC(=O)N(CC(=O)N2CCCC2)C1=O	-9
Cc1cccc(N2CCN(C(=O)c3c(C)noc3C)CC2)c1C	2
CSCC(=O)N1CCCC(CCC(=O)N2CCN(c3ccccn3)CC2)C1 (stereo not drawn)	4
CC(=O)Oc1cc(C(=O)Nc2ccc(Oc3ccccc3)cc2)cc(OC(C)=O)c1OC(C)=O	38*
CCOC(=O)c1sc(SC)c(C#N)c1O	-2
Cc1ccccc1NC(=O)c1ccc(C2CCCN2)s1 (stereo not drawn)	6
CNC(=O)CSc1nc(-c2ccccc2)cs1	-5
CCc1ccc(S(=O)(=O)NCC(=O)O)cc1	7
COc1ccc2c(c1)C(=O)Cc1ccccc1S2	3
COC(=O)CC1C(=O)n2nc(NCc3ccc(Br)cc3)nc2N=C1C (stereo not drawn)	3
CCOc1cc(/C=C2\C(=O)NN(c3ccccc3)C2=O)cc(Cl)c1OCCOc1cc(C)ccc1C	44*
COc1ccc(C(C)C)cc1S(=O)(=O)Nc1ccccc1	5
O=C1NN(c2ccc(Cl)c(Cl)c2)C(=O)/C1=C/c1ccccc1	21
